# PubChem BioAssay (Tox21)
# Unmarked numbers belong to inactive results. Inconclusive results are not listed. A call without a number means that no potency is given here. Activity calls are given as the source filed them. Unless noted, the call rests on the fitted dose curve; in most records, active means well fitted curve in the direction sought with a large enough effect in the repeat runs; inconclusive means weak or mixed curves; inactive means no such curve, though single readings can be large; an effect the other way counts as inactive or inconclusive.
# Experiments:
# [1] = qHTS assay to identify small molecule antagonists of the sonic hedgehog signaling (Shh) pathway (AID 1259369; calls by dose curve; further: nearly all actives have a fitted effect of over 45% in size; further: potency means the concentration at half of the fitted maximal effect)
# Procedure, shortened: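 For antagonist detection, the reporter line received test compounds together with conditioned medium, incubated 24hr at 37 C, 5% CO2, then luminescence was recorded following 30min room-temperature luciferase reagent incubation.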
# [2] = qHTS assay to identify small molecule agonists of the androgen receptor (AR) signaling pathway in the presence of an antagonist - cell viability counter screen (AID 1259379); further: nearly all actives have a fitted effect of over 25% in size; further: potency means the concentration at half of the fitted maximal effect;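 on activity change, negative = cytotoxicity: MDA-kb2 human breast cancer cells carrying an MMTV luciferase reporter; series mostly up to about 92 µM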
# Procedure, shortened: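 Seed MDA-kb2 at 3,000 cells/well; incubate 5 hr, 37C, 0% CO2. Add nilutamide to 3.0uM final, then pin compounds at 15 concentrations. Incubate 16 hr. Add CellTiter-Fluor at 15 hr, read fluorescence after 1 hr.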
# [3] = qHTS assay to identify small molecule agonists of the estrogen receptor beta (ER-beta) signaling pathway - cell viability counter screen (AID 1259380); further: nearly all actives have a fitted effect of over 30% in size; further: potency means the concentration at half of the fitted maximal effect
# Procedure, shortened: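 CellTiter-Glo read, 30 min RT, same wells as bla assay; cells ER-beta-UAS-bla HEK293T; 16 hr compound, 37C; medium 2% charcoal-stripped FBS.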
# [4] = qHTS assay to identify small molecule antagonists of the estrogen receptor beta (ER-beta) signaling pathway - cell viability counter screen (AID 1259382);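 further: HEK293T cells carrying ER-beta-UAS-bla reporter stimulated with estradiol; series mostly up to about 92 µM; nearly all actives have a fitted effect of over 55% in size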
# Procedure, shortened: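 In this multiplexed counter screen, cells were seeded at 2,000 per well in medium with 2% charcoal-stripped FBS and incubated 6 hr before compound and 1nM final E2 were added. Sixteen hours later, ATP-based luminescence reported viability.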
# [5] = qHTS assay to identify small molecule agonists or antagonists of the thyroid stimulating hormone receptor (TSHR) signaling pathway - wild type cell line counter screen (AID 1259384; calls by dose curve)
# Procedure, shortened: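 Wild-type HEK293 cells were plated 18 h at 37 C/5% CO2, pin-dosed with compound plus Ro20-1724 medium, held 30 min at room temperature, then given cAMP-d2 and anti-cAMP-cryptate; fluorescence was read after 1 h. Fifteen concentrations, triplicate.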
# [6] = biological target: Thyrotropin receptor (Homo sapiens) (UniProt P16473); assay: qHTS assay to identify small molecule antagonists of the thyroid stimulating hormone receptor (TSHR) signaling pathway (AID 1259385; calls by dose curve; further: nearly all actives have a fitted effect of over 20% in size)
# Procedure, shortened: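 TSHR-HEK293 cells were plated and held 18 h at 37C/5% CO2, then given compound plus Ro20-1724 and stimulated with TSH at 1.5 ng/mL final. After 30 min at room temperature, cAMP was detected with cAMP-d2/anti-cAMP-cryptate (1 h) by fluorescence.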
# [7] = qHTS assay to identify small molecule agonists of the estrogen receptor alpha (ER-alpha) signaling pathway in the presence of an antagonist - cell viability counter screen (AID 1259386);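 further: series mostly up to about 92 µM; cells exposed to compounds for 22 h at 37 °C before the viability read; nearly all actives have a fitted effect of over 30% in size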
# Procedure, shortened: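 Viability counter screen using VM7Luc4E2 (full-length ER-alpha, four ERE-luciferase). The cells were treated with compounds alongside ICI-182,780 10.0nM for 22hr, and live-cell protease fluorescence was quantified with CellTiter-Fluor.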
# [8] = biological target: Progesterone receptor (Homo sapiens) (UniProt P06401); assay: qHTS assay to identify small molecule agonists of the progesterone receptor (PR) signaling pathway (AID 1346784; calls by dose curve; further: nearly all actives have a fitted effect of over 30% in size)
# Procedure, shortened: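 Agonist qHTS: compounds pinned onto 3,000 PR-UAS-bla HEK 293T cells per well in charcoal-stripped serum medium, 16hr at 37C, then beta-lactamase activity measured by LiveBLAzer FRET fluorescence after 2 hours at room temperature.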
# [9] = qHTS assay to identify small molecule antagonists of the progesterone receptor (PR) signaling pathway - cell viability counter screen (AID 1346798); further: series mostly up to about 92 µM; nearly all actives have a fitted effect of over 50% in size
# Procedure, shortened: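 Cytotoxicity read as CellTiter-Glo luminescence (30 min, room temperature) in the same wells as the beta-lactamase readout. HEK293T PR-UAS-bla cells in charcoal-stripped 2% FBS received compound and R5020, then 16 h at 37C, 5% CO2.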
# [10] = qHTS assay to identify small molecule agonists of the progesterone receptor (PR) signaling pathway - cell viability counter screen (AID 1346799; calls by dose curve; further: nearly all actives have a fitted effect of over 45% in size)
# Procedure, shortened: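 Cytotoxicity measured by CellTiter-Glo luminescence (30 min, RT) in the same wells as the PR beta-lactamase agonist read. Those HEK293T cells had 16 h compound treatment at 37 C in 2% charcoal-stripped FBS medium.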
# [11] = qHTS assay to identify small molecule antagonists of the TGF-beta/Smad signaling pathway - cell viability counter screen (AID 1346824); further: nearly all actives have a fitted effect of over 50% in size
# Procedure, shortened: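 SBE-bla HEK 293T cells were plated overnight at 37 C, then given compounds in DMSO plus TGF-beta1 (added as 0.25 ng/mL solution) for 5 hr. After the bla read, CellTiter-Glo was added to the same wells and luminescence read after 30 min at room temperature.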
# [12] = qHTS assay to identify small molecule agonists of the TGF-beta/Smad signaling pathway (AID 1346859; active means well fitted activation curve with a large enough effect in the signal ratio in the repeat runs, not every such curve was filed as active; the % refers to the signal ratio; further: series mostly up to about 77 µM)
# Procedure, shortened: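 Fluorescence (ex 405 nm; em 460 and 530 nm) was read 2 h after LiveBLAzer FRET substrate at RT. The preceding compound treatment of overnight-plated SBE-bla HEK293T cells lasted 5 h at 37 C.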
# [13] = biological target: Thyrotropin-releasing hormone receptor (Homo sapiens) (UniProt P34981); assay: qHTS assay to identify small molecule antagonists of the thyrotropin-releasing hormone receptor (TRHR) signaling pathway (AID 1346877; active means well fitted inhibition curve with a large enough effect in the repeat runs, not every such curve was filed as active; further: series mostly up to about 51 µM)
# Procedure, shortened: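 Following an 18 h incubation at 37 °C and a 2 h calcium dye load, TRHR-HEK293 cells were exposed to compound (5 min, room temperature) and challenged with TRH, 1 nM final.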
# [14] = biological target: Thyrotropin-releasing hormone receptor (Homo sapiens) (UniProt P34981); assay: qHTS assay to identify small molecule agonists of the thyrotropin-releasing hormone receptor (TRHR) signaling pathway (AID 1346891; calls by dose curve; further: series mostly up to about 58 µM)
# Procedure, shortened: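 Agonist-mode intracellular calcium readout: kinetic fluorescence over 3 min at 1 s intervals after compound addition to TRHR-HEK293 cells (18 h seeded, 2 h dye-loaded at 37 C). Fifteen concentrations, triplicates.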
# [15] = biological target: Progesterone receptor (Homo sapiens) (UniProt P06401); assay: qHTS assay to identify small molecule antagonists of the progesterone receptor (PR) signaling pathway (AID 1346795; active means well fitted inhibition curve with a large enough effect in the signal ratio in the repeat runs, not every such curve was filed as active; the % refers to the signal ratio; further: potency means the concentration at half of the fitted maximal effect)
# Procedure, shortened: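 Antagonist mode with agonist R5020 at 1 nM final and 16 hr incubation at 37C. Reporter was beta-lactamase driven by UAS in HEK293T (PR-UAS-bla), 2% charcoal-stripped serum; signal from LiveBLAzer FRET substrate, 2 hr at room temperature.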
# [16] = qHTS assay to identify small molecule agonists of the TGF-beta/Smad signaling pathway - cell viability counter screen (AID 1346829); further: top concentration of the series differs between compounds; nearly all actives have a fitted effect of over 45% in size
# Procedure, shortened: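 SBE-bla HEK 293T cells plated overnight, compound exposure 5 hr at 37 C. Viability read in the same wells by CellTiter-Glo luminescence after 30 min at room temperature, following the beta-lactamase read.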
# Sequence of Progesterone receptor (Homo sapiens) (P06401 whole entry, looked up): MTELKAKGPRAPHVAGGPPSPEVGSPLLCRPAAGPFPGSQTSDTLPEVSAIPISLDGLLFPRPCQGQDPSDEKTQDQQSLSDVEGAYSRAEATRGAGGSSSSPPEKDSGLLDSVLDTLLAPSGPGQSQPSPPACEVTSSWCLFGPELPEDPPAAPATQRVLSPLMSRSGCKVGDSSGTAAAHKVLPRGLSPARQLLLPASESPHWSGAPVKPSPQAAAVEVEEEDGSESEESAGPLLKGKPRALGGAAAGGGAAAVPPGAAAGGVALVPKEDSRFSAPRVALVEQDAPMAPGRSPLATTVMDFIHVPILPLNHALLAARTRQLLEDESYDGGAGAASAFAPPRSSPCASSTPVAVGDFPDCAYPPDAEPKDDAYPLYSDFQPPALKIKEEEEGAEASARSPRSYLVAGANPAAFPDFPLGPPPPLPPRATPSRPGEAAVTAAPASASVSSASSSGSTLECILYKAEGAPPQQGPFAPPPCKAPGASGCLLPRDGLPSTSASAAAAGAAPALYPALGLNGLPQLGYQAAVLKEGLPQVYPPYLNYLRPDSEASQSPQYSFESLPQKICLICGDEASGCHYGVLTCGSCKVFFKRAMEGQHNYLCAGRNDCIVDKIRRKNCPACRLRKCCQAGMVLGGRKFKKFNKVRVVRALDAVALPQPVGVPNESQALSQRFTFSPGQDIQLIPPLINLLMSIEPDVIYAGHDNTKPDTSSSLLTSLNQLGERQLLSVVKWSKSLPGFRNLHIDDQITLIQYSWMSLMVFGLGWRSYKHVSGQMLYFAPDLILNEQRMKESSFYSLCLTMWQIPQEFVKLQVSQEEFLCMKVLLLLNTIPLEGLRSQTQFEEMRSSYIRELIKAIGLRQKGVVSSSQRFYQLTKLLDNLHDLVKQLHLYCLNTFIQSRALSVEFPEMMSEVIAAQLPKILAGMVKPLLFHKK
# Sequence of Thyrotropin-releasing hormone receptor (Homo sapiens) (P34981 whole entry, looked up): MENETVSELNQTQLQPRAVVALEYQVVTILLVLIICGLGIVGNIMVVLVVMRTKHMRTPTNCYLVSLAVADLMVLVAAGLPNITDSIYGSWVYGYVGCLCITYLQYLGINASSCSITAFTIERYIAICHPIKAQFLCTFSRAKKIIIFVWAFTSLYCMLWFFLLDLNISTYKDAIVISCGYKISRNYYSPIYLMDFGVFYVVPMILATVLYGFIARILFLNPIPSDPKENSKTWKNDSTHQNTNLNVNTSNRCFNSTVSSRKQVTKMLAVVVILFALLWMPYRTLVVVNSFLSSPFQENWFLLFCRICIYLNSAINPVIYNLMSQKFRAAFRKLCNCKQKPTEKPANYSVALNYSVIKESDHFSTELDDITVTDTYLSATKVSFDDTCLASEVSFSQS
# Sequence of Thyrotropin receptor (Homo sapiens) (P16473 whole entry, looked up): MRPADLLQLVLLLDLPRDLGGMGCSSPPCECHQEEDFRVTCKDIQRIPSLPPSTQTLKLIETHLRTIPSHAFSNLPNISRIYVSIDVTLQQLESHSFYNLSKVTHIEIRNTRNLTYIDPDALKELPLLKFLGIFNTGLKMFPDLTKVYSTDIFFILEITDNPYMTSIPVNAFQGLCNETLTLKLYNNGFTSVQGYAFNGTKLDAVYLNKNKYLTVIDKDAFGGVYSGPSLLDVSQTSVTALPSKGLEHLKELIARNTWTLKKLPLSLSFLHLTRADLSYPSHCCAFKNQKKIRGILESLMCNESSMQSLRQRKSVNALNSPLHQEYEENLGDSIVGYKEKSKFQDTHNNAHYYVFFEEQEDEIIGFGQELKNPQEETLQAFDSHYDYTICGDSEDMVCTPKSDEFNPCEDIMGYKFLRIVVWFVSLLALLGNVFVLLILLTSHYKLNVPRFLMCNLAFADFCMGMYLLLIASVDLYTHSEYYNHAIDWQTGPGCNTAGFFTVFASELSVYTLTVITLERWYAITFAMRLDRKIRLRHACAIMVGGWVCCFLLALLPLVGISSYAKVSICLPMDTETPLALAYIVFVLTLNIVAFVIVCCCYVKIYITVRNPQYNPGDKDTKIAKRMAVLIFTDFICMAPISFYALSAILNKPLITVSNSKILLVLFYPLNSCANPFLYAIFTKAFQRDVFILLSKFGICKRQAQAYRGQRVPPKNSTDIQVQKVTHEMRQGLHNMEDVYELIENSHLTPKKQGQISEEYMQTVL
smiles,measurement,setting,value
CC/C=C\CCOC(=O)CC,Potency,[1],inactive
same,Potency,[2],inactive
same,Potency,[3],inactive
same,Potency,[4],inactive
same,Potency,[5],inactive
same,Potency,[6],inactive
same,Potency,[7],inactive
same,Potency,[8],inactive
same,Potency,[9],inactive
same,Potency,[10],inactive
same,Potency,[11],inactive
same,Potency,[12],inactive
same,outcome,[13],inactive
same,Potency,[14],inactive
CN(C)c1ccc(/C=C/c2ccc([N+](=O)[O-])cc2)cc1,"activity change, negative = inhibition",[1],48% [at 8.39 µM]
same,"activity change, negative = cytotoxicity",[2],4.91% [at 8.39 µM]
same,"activity change, negative = cytotoxicity",[3],-2.6% [at 8.39 µM]
same,"activity change, negative = cytotoxicity",[4],-2.95% [at 8.39 µM]
same,cAMP activity change,[5],"6.39% [at 8.39 µM, stronger effect = higher value]"
same,"activity change, negative = inhibition",[6],-4.14% [at 8.39 µM]
same,"activity change, negative = cytotoxicity",[7],3.06% [at 8.39 µM]
same,"activity change, negative = inhibition",[15],-17.2% [at 8.39 µM]
same,"activity change, negative = cytotoxicity",[9],-5% [at 8.39 µM]
same,"activity change, negative = cytotoxicity",[10],-0.149% [at 8.39 µM]
same,"viability change, negative = cytotoxic",[11],-3.22% [at 6.97 µM]
same,"activity change, negative = cytotoxicity",[16],8.79% [at 6.97 µM]
same,activation,[12],-9.78% [at 6.97 µM]
same,activation,[14],0.993% [at 5.23 µM]
O=C(OCCCCCCOC(=O)c1ccccc1)c1ccccc1,Potency,[1],27.3 µM (active)
same,Potency,[2],inactive
same,Potency,[3],inactive
same,Potency,[4],inactive
same,Potency,[5],inactive
same,Potency,[6],inactive
same,Potency,[7],inactive
same,Potency,[8],inactive
same,Potency,[11],inactive
same,outcome,[16],inactive
same,Potency,[12],inactive
same,outcome,[13],inactive
same,Potency,[14],inactive
CCCCCCCC#N,Potency,[1],30.6 µM (active)
same,Potency,[2],inactive
same,Potency,[3],inactive
same,Potency,[4],inactive
same,Potency,[5],inactive
same,Potency,[6],inactive
same,Potency,[7],inactive
same,Potency,[15],inactive
same,Potency,[9],inactive
same,Potency,[11],inactive
same,outcome,[16],inactive
same,Potency,[12],inactive
same,outcome,[13],inactive
same,Potency,[14],inactive
Cc1oc2c(NC(=O)c3c(Cl)cccc3Cl)cccc2c1C(C)(C)O,Potency,[1],8.63 µM (active)
same,Potency,[2],21.7 µM (active)
same,Potency,[3],30.6 µM (active)
same,Potency,[5],inactive
same,Potency,[6],inactive
same,Potency,[7],inactive
same,Potency,[15],24.3 µM (active)
same,Potency,[9],inactive
same,Potency,[11],inactive
same,outcome,[16],inactive
same,Potency,[12],inactive
same,outcome,[13],inactive
same,Potency,[14],inactive
